Bioassay records as filed in PubChem BioAssay.
LMP1 NFkB inh = inhibitors of Epstein-Barr LMP1-induced NF-kappaB reporter. LMP1-induced NF-kappaB luciferase reporter cells, luminescence. inhibition, % at 12.5 µM. actives 0.69% (n = 350,000); in the data active means inhibition above about 41%; inconclusive means no clear call, values can overlap the other calls;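 further: 0% = neutral control wells and 100% = reference inhibitor control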
PGC1a acetyl inh = PGC1a acetylation modulation, inhibitor mode. U2OS PGC1a acetylation, AlphaScreen anti-acetyl-lysine; with virally co-expressed GCN5 acetyltransferase. actives 0.17% (n = 350,000). inhibition, % at 15.6 µM. AID 651687;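 active means every replicate shows inhibition of at least 40%; inconclusive means mean inhibition at least 40% but some replicate below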;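 further: 0% = neutral control wells and 100% = positive control wells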
PAX8 reporter = lowers PAX8-driven luciferase in RMG-I cells; RMG-I TPO-luciferase reporter, SteadyGlo, 24 h; inhibition, % at 12.6 µM; actives 1.2% (n = 360,000); AID 652154;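 active means mean replicate inhibition at least 60% with every replicate also reaching 60%; inconclusive means only one of the two criteria is met; inactive means mean below 60% and not all replicates reaching 60%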;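 further: luciferase light reporting Pax8 driven TPO promoter activity; plate controls were median of neutral control wells for no effect and mitoxantrone controls for full effect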
EWS-Fli inh = EWS/Fli transcriptional activity inhibition. AID 651661. inhibition, % at 12.6 µM. actives 0.67% (n = 350,000). A673 NR0B1-luciferase reporter, viability-normalised;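 active means mean inhibition of at least 50% after viability correction, with every replicate also passing that limit; inconclusive means mean reaches 50% but only one of two replicates passes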;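 further: firefly luciferase signal divided by Alamar Blue viability fluorescence both relative to DMSO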
MITF TRPM1 inh = reduces MITF-dependent TRPM1 promoter luciferase signal. SK-MEL-5 TRPM1 promoter luciferase, 24 h. inhibition, % at 12.5 µM. actives 0.83% (n = 330,000);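 active means mean inhibition across replicates of 60% or more, whatever share of single replicates reaches that level; inconclusive means some that reach 60%, reason not given; inactive means mean inhibition across replicates below 60%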
LGR2 inh = Drosophila LGR2 receptor signaling inhibition; HEK293 LGR2, CRE-luciferase, bursicon-stimulated, 4 h; inhibition, % at 9.99 µM; actives 0.35% (n = 380,000);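 active means drop in luminescence signal, shown as inhibition above about 50% in the replicate tests, limit read from the data, passing the limit was not always enough; inconclusive means probably only some replicates passing the limit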;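 further: agonist challenge used bursicon conditioned medium at about half maximal strength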
Starred values were filed as active, the others as inactive; ? = inconclusive; nt = no result shown. This is a sample that favours compounds with a hit; in the whole collection about 2.2% have one here.

SMILES	LMP1 NFkB inh	PGC1a acetyl inh	PAX8 reporter	EWS-Fli inh	MITF TRPM1 inh	LGR2 inh
Cc1ccc(NC2=C(NC(=O)c3ccccc3)C(=O)c3ccccc3C2=O)cc1Cl	-7.9	26.3	21.9	3.8	66.5*	27.0
NNC(=O)c1cccc(COc2ccc3c(c2)CCC3)c1	63.4*	nt	46.5	nt	45.3	?
CCn1c2ccccc2c2cc([N+](=O)[O-])ccc21	-2.9	-7.0	13.9	7.7	8.5	-22.6
CCCCC1Cc2[nH]c(=S)[nH]c(=O)c2C(c2ccc(F)cc2)O1 (centres undefined)	nt	-7.9	95.3*	7.3	nt	13.2
Cc1cc(Sc2nnc(N)s2)c2ccccc2n1	70.8*	-59.0	89.5*	10.5	48.1	57.6*
Cn1cnc(S(=O)(=O)N2C[C@@H](O)COC[C@@H]3O[C@H](CC(=O)NC4Cc5ccccc5C4)CC[C@H]32)c1	nt	2.3	-3.0	-9.7	nt	7.2
O=C(c1ccc(Cl)cc1)N1CCN(c2ccnc3cc(Cl)ccc23)CC1	49.6*	-9.5	32.4	9.6	10.8	19.5
C[C@@H]1CN([C@H](C)CO)C(=O)c2cc(-c3ccc(F)cc3)cnc2O[C@H]1CN(C)Cc1cncnc1	nt	nt	nt	-6.7	nt	-2.2
C[C@@H]1CN([C@H](C)CO)C(=O)c2cc(NC(=O)Nc3ccc(C(F)(F)F)cc3)ccc2O[C@@H]1CN(C)C(=O)Nc1ccc2c(c1)OCO2	nt	-8.7	nt	-1.4	nt	28.5
Cc1ccc(NCC(=O)c2ccccc2)cc1Cl	-2.3	-1.0	nt	nt	-9.1	nt
O=C(Nc1nccs1)c1ccccc1[N+](=O)[O-]	1.9	nt	62.9*	-3.6	-5.6	nt
C[C@@H](NC(=O)C[C@@H]1CC[C@@H]2[C@H](COC[C@H](O)CN2C)O1)c1ccccc1	nt	-15.0	8.3	-4.0	nt	4.7
C[C@H]1CN([C@@H](C)CO)C(=O)c2c(c3ccccc3n2C)-c2ccccc2CO[C@@H]1CN(C)S(=O)(=O)c1ccsc1	nt	27.1	92.3*	13.2	nt	-7.3
O=C(C[C@H]1CC[C@@H]2[C@H](COC[C@@H](O)CN2Cc2ccccc2)O1)NCCc1ccccc1	nt	-8.8	10.5	-0.1	nt	4.4
O=C(C[C@@H]1C=C[C@@H](NC(=O)Nc2cc(F)ccc2F)[C@H](CO)O1)Nc1ccc(-c2ccccc2)cc1	nt	10.6	nt	-6.2	nt	-1.4
C=C1C(=O)C2=CC1CCC(=O)C1(C)CCC(OC(C)=O)C(C)(C)C1CC2O (centres undefined)	?	nt	104.8*	57.2*	nt	102.5*
COc1ccccc1CNC(=O)C[C@@H]1C=C[C@H](NC(C)=O)[C@@H](CO)O1	nt	-7.3	-7.1	-3.9	nt	16.9
C/C(=N\NC(=O)C1COc2ccccc2O1)c1ccc(C)o1 (centres undefined)	1.3	1.1	-8.7	nt	6.0	nt
CN1C(=O)c2cc(NC(=O)c3ccc(Cl)cc3)ccc2OC[C@H]2O[C@@H](CC(=O)NCc3cccc(F)c3)CC[C@@H]21	nt	-6.6	16.8	6.2	nt	-0.9
COc1ccc(C2=C(C=C(C#N)C#N)C(c3ccccc3C)c3ccccc3O2)cc1OC (centres undefined)	2.4	nt	64.8*	17.6	8.4	-15.6
CCC1(O)CC2CN(CCc3c([nH]c4ccccc34)C(C(=O)OC)(c3cc4c(cc3OC)N(C=O)C3C(O)(C(=O)OC)C(OC(C)=O)C5(CC)C=CCN6CCC43C65)C2)C1 (centres undefined)	-2.1	-10.9	83.1*	44.3	51.5	-29.5
COc1ccc(S(=O)(=O)N(C)C[C@@H]2Oc3ccc(NC(=O)CCCCCC(=O)Nc4ccccc4N)cc3CC(=O)N([C@H](C)CO)C[C@H]2C)cc1	nt	-13.7	10.7	-3.2	nt	3.6
Nc1nc(=O)n(C2CC(O)C(CO)O2)cc1Cl (centres undefined)	nt	-2.3	-0.5	32.9	nt	4.5
Cc1cccc(OCC(O)Cn2c(=N)n(CCN3CCCCC3)c3ccccc32)c1 (centres undefined)	6.3	-38.4	18.6	nt	79.1*	nt
O=c1c(Br)c(N2CCCC2)cnn1-c1ccccc1	-22.2	3.1	nt	nt	-17.9	-21.7
SMILES	LMP1 NFkB inh	PGC1a acetyl inh	PAX8 reporter	EWS-Fli inh	MITF TRPM1 inh	LGR2 inh
C[C@@H]1CCCCO[C@H](CN(C)CC2CCCCC2)[C@H](C)CN([C@@H](C)CO)C(=O)c2cc(NS(=O)(=O)c3ccc(Cl)cc3)ccc2O1	nt	-21.4	104.1*	64.9*	nt	-3.3
COc1ccc2[nH]c3c(c2c1)CCN1C(=O)N([C@@H](C)C(=O)NCc2ccc(C)cc2)C(=O)[C@]31C	5.7	-2.1	nt	6.6	1.3	86.0*
O=C(C[C@H]1CC[C@H]2[C@@H](COC[C@@H](O)CN2Cc2ccc(F)cc2)O1)NCc1ccccc1Cl	nt	6.2	78.7*	3.8	nt	15.2
Cc1ccc(NC(=O)NNS(=O)(=O)c2ccc(Br)cc2)cc1	66.4*	-1.1	nt	nt	2.3	nt
Cc1ccc(-c2cc3c(N=O)c4ccccc4c-3n[nH]2)cc1	63.1*	nt	-78.9	79.8*	74.0*	94.5*
C[C@@H]1CN([C@H](C)CO)C(=O)c2c(c3ccccc3n2C)-c2ccccc2CO[C@@H]1CN(C)C(=O)Nc1cccc(C(F)(F)F)c1	nt	-67.9	12.0	10.6	nt	25.8
C[C@@H](NC(=O)C[C@@H]1CC[C@H]2[C@@H](COC[C@@H](O)CN2C)O1)c1ccccc1	nt	-0.3	-3.7	-4.1	nt	6.5
CCCNC(=O)N1C[C@H](C)[C@H](OC)CN(C)C(=O)c2ccc(NC(=O)C3CCC3)cc2OC[C@H]1C	nt	-1.1	-6.3	1.7	nt	-9.4
CC(=NNc1cc(C)c2cc(C)ccc2n1)c1ccccn1	nt	nt	69.4*	30.4	nt	-83.0
CO[C@@H]1CN(C)C(=O)c2ccc(NC(=O)NC(C)C)cc2OC[C@H](C)N(CCC(F)(F)F)C[C@@H]1C	nt	-3.3	nt	7.1	nt	2.1
O=C(C[C@H]1CC[C@H]2[C@@H](COC[C@@H](O)CN2Cc2cccc(Cl)c2)O1)NCC1CCCCC1	nt	-8.3	50.5	13.1	nt	-34.5
CCC(=O)NC(c1cccs1)c1ccc2cccnc2c1O (centres undefined)	74.2*	47.4*	66.3*	16.4	76.2*	10.5
CCCC1=Nc2cc(C(=O)NCCCOCC)ccc2Sc2ccccc21	11.8	-39.9	99.0*	nt	72.5*	nt
O=C(Nc1ccc2c(c1)[C@H]1C[C@H](CC(=O)N3CCc4ccccc4C3)O[C@@H](CO)[C@H]1O2)C1CCOCC1	nt	-0.8	9.2	-3.6	nt	11.3
CCCN(C)C[C@H]1OCCCC[C@H](C)Oc2ccc(NS(=O)(=O)c3ccc(F)cc3)cc2C(=O)N([C@@H](C)CO)C[C@@H]1C	nt	-6.1	69.2*	-1.8	nt	0.6
N#C[C@H]1[C@@H](c2ccc(C#Cc3ccccc3F)cc2)[C@@H](CO)N1C(=O)C1CCCCC1	nt	-2.5	81.7*	12.1	nt	-1.9
S=C(Nc1ccc(Oc2ccccc2)cc1)NC1CCCC1	9.0	nt	4.9	-1.5	-6.4	-11.8
